# Values joined by “and” are separate entries in the source; they are usually repeats but may differ in a detail not shown here. Identical values can stand only once. Records with an inconclusive call do not appear. For part of these data: Potency and affinity values are given separately. A structure can be active in one record and inactive in another. Active and inactive are the calls of the source. Unless noted, the rule behind the calls is not given here.
# How the values were obtained:
# [1] = biological target: ATP-dependent translocase ABCB1 (Homo sapiens) (UniProt P08183); test: P-glycoprotein substrate transport blockade – cell-based (AID 377; in the data active = fluorescence slope change above about 50%); settings: MDR1-expressing cells, fluorescent substrate accumulation slope; stronger effect = higher value; concentration not given here
# Chain of ATP-dependent translocase ABCB1 (Homo sapiens) (P08183 whole entry, looked up): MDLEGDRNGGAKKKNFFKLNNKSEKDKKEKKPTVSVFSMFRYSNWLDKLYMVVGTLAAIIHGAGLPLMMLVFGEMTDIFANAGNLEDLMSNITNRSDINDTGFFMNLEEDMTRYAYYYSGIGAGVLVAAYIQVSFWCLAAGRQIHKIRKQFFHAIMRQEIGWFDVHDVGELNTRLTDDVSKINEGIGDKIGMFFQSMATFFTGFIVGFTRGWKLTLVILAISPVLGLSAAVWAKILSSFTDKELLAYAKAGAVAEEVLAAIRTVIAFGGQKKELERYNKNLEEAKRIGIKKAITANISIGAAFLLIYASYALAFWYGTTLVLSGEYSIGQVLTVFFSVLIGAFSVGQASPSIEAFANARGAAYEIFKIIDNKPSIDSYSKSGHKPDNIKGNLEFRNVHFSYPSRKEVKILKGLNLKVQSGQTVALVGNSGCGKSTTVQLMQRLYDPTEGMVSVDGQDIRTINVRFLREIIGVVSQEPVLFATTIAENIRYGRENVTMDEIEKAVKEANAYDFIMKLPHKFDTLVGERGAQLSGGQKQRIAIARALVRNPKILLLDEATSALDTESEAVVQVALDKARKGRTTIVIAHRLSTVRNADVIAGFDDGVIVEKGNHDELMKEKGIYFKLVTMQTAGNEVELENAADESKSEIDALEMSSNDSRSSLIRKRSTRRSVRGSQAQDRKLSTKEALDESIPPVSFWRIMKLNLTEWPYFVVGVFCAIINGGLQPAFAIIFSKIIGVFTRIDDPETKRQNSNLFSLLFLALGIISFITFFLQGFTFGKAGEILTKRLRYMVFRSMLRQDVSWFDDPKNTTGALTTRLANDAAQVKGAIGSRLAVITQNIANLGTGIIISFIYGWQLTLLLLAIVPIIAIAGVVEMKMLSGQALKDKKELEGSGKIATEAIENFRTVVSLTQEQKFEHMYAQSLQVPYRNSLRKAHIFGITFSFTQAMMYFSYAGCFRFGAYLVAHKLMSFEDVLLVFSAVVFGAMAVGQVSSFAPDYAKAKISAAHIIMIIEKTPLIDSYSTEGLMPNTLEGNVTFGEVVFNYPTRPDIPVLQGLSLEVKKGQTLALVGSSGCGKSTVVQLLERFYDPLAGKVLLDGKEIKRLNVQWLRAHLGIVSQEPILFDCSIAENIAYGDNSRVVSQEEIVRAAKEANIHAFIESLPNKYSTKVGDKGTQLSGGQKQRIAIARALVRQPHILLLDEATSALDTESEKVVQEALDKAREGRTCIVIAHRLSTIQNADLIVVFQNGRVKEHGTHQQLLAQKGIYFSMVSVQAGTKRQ
# [2] = compounds altering viability of human ES cells (AID 493140); settings: human embryonic stem cell survival screen; stronger effect = higher value;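 note: cells exposed to compounds for four days before counting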
# [3] = P. berghei load reduction in hepatocytes – cell-based, HepG2, luciferase luminescence, HepG2 viability, primary screen (AID 624349; in the data active = parasite load remaining mostly below about 12%, no sharp cut-off; inactive = mostly above about 10%;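 note: 100% = mean of DMSO negative control wells on the same plate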); settings: P. berghei liver stage in HepG2, luciferase luminescence, concentration not given here; parasite load remaining: stronger effect = lower value; viability: measured here: HepG2 viability without parasites
# [4] = biological target: 6-phosphogluconate dehydrogenase, decarboxylating (Homo sapiens) (UniProt P52209); test: inhibition of human phosphogluconate dehydrogenase – biochemical, recombinant enzyme, NADPH absorbance, primary screen (AID 1159550;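 active = at least 20% inhibition of 6-phosphogluconate dehydrogenase activity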); settings: recombinant 6PGD, NADPH absorbance 341 nm; at 10 µM; stronger effect = higher value
# Chain of 6-phosphogluconate dehydrogenase, decarboxylating (Homo sapiens) (P52209 whole entry, looked up): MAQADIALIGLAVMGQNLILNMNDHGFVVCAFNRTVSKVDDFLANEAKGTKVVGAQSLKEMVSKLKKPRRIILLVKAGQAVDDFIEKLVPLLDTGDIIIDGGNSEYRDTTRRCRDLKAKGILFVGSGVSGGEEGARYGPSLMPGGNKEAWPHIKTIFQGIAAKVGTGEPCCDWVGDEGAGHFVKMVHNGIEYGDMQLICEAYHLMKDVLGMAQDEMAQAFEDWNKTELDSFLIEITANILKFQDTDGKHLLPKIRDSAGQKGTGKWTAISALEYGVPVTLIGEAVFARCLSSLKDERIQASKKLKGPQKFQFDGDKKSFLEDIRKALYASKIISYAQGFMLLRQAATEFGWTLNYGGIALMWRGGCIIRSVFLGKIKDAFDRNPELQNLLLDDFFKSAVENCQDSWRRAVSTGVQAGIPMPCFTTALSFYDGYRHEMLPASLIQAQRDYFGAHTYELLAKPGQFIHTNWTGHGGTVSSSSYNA
# [5] = viability loss with induced miR-34 in A549 – imaging, A549 dox-inducible miR-34, nuclei and caspase counts, primary screen (AID 1347080;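 active = compounds whose cell count with miR-34 switched on is under 0.7 times the count with it off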); settings: A549 miR-34 inducible, Hoechst nuclei count, 48 h
# [6] = MELAS cybrid and Rieske KO viability enhancers – cell-based, MELAS cybrids, Rieske KO mouse fibroblasts, CellTiter-Glo, primary screen (AID 1508586;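 active = mean z-score across replicates of 1.96 or higher in either the MELAS or the Rieske mutant cell line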;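 note: z relative to plate mean and SD of compound and empty wells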); settings: low glucose
# [7] = biological target: NAD(+) hydrolase SARM1 (Homo sapiens) (UniProt Q6SZW1); test: blocking NAD cleavage by SARM1 SAM-TIR – cell lysate, NAD-Glo luminescence (AID 1508614;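 active = compound whose remaining NAD level is above about 45 nM, limit read from the data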;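 note: higher remaining NAD means stronger inhibition of SARM1 NADase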); settings: SAM-TIR HEK293T lysate NADase, at 1 µM, stronger effect = higher value
# Chain of NAD(+) hydrolase SARM1 (Homo sapiens) (Q6SZW1 whole entry, looked up, the tested form may be a part): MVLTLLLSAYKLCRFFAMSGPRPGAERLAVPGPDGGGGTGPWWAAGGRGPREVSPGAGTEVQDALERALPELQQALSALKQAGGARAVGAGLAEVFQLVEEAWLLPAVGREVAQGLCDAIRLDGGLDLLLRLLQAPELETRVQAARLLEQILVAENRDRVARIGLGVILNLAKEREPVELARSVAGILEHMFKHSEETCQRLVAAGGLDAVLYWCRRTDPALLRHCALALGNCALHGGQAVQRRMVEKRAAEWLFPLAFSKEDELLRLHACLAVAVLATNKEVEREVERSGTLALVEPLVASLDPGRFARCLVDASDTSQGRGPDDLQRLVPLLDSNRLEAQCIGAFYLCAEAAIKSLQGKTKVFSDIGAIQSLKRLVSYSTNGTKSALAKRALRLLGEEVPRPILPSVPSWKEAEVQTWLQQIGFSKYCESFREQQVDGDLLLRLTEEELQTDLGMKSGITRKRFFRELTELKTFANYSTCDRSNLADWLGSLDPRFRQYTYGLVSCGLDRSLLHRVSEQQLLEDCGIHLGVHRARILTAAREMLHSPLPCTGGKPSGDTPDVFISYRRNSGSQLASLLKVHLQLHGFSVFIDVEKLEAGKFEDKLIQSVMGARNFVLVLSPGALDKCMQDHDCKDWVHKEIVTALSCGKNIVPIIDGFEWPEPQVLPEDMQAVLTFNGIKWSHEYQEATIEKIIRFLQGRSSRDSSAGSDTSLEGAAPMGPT
# [8] = biological target: Mitogen-activated protein kinase 7 (Homo sapiens) (UniProt Q13164); test: Gal4-ERK5 driven luciferase induction – cell-based, HTS, primary screen (AID 1508626;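 active = luciferase signal above three times the same-plate solvent-only control wells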;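 note: luciferase driven by Gal4-ERK5 fusion binding five Gal4 sites before minimal TATA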); settings: HeLa Gal4-ERK5 transactivation, 18 h, at 5 µM, stronger effect = higher value
# Chain of Mitogen-activated protein kinase 7 (Homo sapiens) (Q13164 whole entry, looked up, the tested form may be a part): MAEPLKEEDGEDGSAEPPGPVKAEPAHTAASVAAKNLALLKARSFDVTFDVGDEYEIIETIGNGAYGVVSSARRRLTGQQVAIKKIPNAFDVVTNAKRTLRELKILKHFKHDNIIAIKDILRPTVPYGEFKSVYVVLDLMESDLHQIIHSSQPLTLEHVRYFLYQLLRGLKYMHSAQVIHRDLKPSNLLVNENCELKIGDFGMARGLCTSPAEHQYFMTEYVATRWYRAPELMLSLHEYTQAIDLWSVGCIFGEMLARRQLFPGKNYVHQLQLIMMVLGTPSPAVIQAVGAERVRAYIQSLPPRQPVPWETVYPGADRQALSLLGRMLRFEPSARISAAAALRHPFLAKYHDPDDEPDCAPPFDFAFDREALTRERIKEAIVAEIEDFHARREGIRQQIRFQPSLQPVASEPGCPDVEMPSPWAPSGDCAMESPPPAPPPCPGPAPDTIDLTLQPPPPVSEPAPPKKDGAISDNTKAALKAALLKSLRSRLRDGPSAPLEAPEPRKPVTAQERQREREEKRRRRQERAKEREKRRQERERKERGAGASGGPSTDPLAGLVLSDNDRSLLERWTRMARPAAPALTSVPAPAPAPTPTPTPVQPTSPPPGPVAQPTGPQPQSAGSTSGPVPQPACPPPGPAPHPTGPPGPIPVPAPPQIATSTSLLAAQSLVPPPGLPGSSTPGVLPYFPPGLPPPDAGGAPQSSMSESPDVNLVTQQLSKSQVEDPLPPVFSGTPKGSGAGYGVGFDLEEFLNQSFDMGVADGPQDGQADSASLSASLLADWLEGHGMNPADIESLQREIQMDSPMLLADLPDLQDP
# [9] = blockers of polyQ-driven CASP3 activation – cell-based (AID 1583); settings: polyglutamine-induced caspase-3 activation, cell assay; stronger effect = higher value;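 tested at 10 µM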
# [10] = yeast 75Q aggregation reduction – 75Q-TubU reporter (AID 1593); settings: Yeast 75Q polyglutamine aggregation reporter
# [11] = restoration of touch response, mutant HTT neurons – whole organism, C. elegans mechanosensory neurons, N-terminal huntingtin (AID 1599); settings: C. elegans polyQ-huntingtin mechanosensory neurons, stronger effect = higher value
# [12] = blockers of cytochrome c efflux from mitochondria – biochemical, purified mitochondria (AID 1603); settings: stronger effect = lower value;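 note: mouse liver mitochondria challenged with calcium chloride; signal normalized to the plate average as 100%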
# [13] = polyglutamine aggregate formation blockers (AID 1604); settings: polyglutamine-induced protein aggregation inhibition assay; stronger effect = higher value; tested at 2.5 µM
# [14] = rescue of PC12 cells from polyQ htt toxicity – LDH release (AID 1610); settings: PC12 mutant huntingtin toxicity, final LDH at 4 uM, stronger effect = lower value
# [15] = glutamate transport activators, MN-1 cells, MN-1 cell line (AID 1612); settings: MN-1 motor neuron cells, stronger effect = higher value;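 note: tested at 1 µM final; 0% = mean of DMSO vehicle wells on each plate; positive means more glutamate uptake than control and negative means less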
# [16] = 75Q-TubH aggregate inhibition, S. cerevisiae, yeast (AID 1616); settings: S. cerevisiae 75Q-TubH polyglutamine aggregation suppression; stronger effect = higher value
# [17] = compounds altering circadian rhythm period length – cell-based, LOPAC library, luminescence reporter (AID 2774); settings: circadian reporter cells, at 7 µM, actives lie on both sides;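 note: values are relative to mean of DMSO wells on each plate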
# [18] = test system: Hepatitis C virus NS3 helicase; test: blockers of NS3h binding to ssDNA – biochemical, fluorescence polarization, LOPAC1280 library, primary screen (AID 687035; in the data active = inhibition above about 37%); settings: Purified HCV NS3 helicase, Cy5-dT15 ssDNA binding fluorescence polarization; stronger effect = higher value; concentration not given here
# [19] = compounds altering Cy5-DNA-NS3h complex signal – biochemical, LOPAC1280, artefact control for HCV NS3 helicase inhibitor project (AID 687037); settings: Cy5-DNA-NS3h complex fluorescence interference counterscreen
# [20] = viability loss in pontine glioma line – cell-based, SU-DIPG-IV, MIPE4.0, CellTiter-Glo, qHTS, dose response (AID 1347063; cut-off not given, nearly all actives have AC50 up to about 30 µM;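 note: compound exposure lasted 48 hours before the viability readout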); settings: CellTiter-Glo ATP luminescence
# [21] = viability loss in pontine glioma line – cell-based, SU-DIPG-XXV, MIPE5.0, CellTiter-Glo, qHTS, dose response (AID 1347065; cut-off not given, nearly all actives have AC50 up to about 26 µM;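 note: cells exposed to compound for 48 hours before ATP readout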); settings: CellTiter-Glo ATP luminescence
# [22] = growth inhibition of DIPG cells – cell-based, MIPE4.0 library, CellTiter-Glo luminescence, qHTS (AID 1347066; cut-off not given, nearly all actives have AC50 up to about 30 µM;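 note: cells exposed to compound for 48 hours before readout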); settings: SU-DIPG-VI viability, CellTiter-Glo ATP luminescence
# [23] = chitosan synthesis blockers in C. neoformans – flow cytometry, Cibacron Brilliant Red staining (AID 1347148); settings: Cryptococcus neoformans chitosan, stronger effect = lower value; at 10 µM unless noted;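 note: compound exposure lasted three days at 37 degrees C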
# [24] = blockers of cellular phospholipid synthesis – cell-based, LOPAC library, screen 4, primary screen (AID 1347384); settings: animal cells, phospholipid biosynthesis inhibition screen; at 10 µM
# [25] = galactose survival enhancers in mitochondrial complex I cybrids – cell-based, galactose medium, ATP luminescence, primary screen (AID 1645843;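 active = z-score of at least 1.8 in each of two replicates, scored against plate mean and spread of sample wells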;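 note: positive z means more ATP and so rescue of galactose-driven cybrid death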); settings: complex I mutant cybrid cells, 72 h, stronger effect = higher value
# [26] = stronger effect = lower value, cell number ratio, induced over uninduced
# [27] = measured here: relative caspase fold change +Dox/-Dox
# [28] = measured here: total cells with miR-34 induction, stronger effect = lower value
# [29] = measured here: total cells without miR-34 induction
# [30] = MELAS cybrid survival, CellTiter-Glo 48 h, stronger effect = higher value
# [31] = Rieske KO mouse fibroblast survival, CellTiter-Glo 72 h
structure (smiles),measurement,setting,value
C[C@]12CC[C@H]3C(=CCc4cc(O)ccc43)[C@@H]1CCC2=O,fluorescence slope change,[1],51.2% (active)
same,survival,[2],2.75 (inactive)
same,parasite load remaining,[3],125% (inactive)
same,viability,[3],97.4%
same,inhibition,[4],9.47% (inactive)
same,fold change,[5]; [26],0.908 (inactive)
same,fold change,[5]; [27],1.13
same,cell count,[5]; [28],7380
same,cell count,[5]; [29],8130
same,z-score,[6]; [30],0.735 (inactive)
same,z-score,[6]; [31],0.488
same,remaining NAD,[7],10 nM (inactive)
same,luciferase signal,[8],84 AU (inactive)
CN1[C@@H]2CC[C@H]1CC(OC(=O)[C@H](CO)c1ccccc1)C2 (some centres undefined),fluorescence slope change,[1],17.8% (inactive)
same,parasite load remaining,[3],60.1% (inactive)
same,viability,[3],43.8%
same,inhibition,[4],-17.7% (inactive)
same,fold change,[5]; [26],0.891 (inactive)
same,fold change,[5]; [27],1.14
same,cell count,[5]; [28],8370
same,cell count,[5]; [29],9390
same,z-score,[6]; [30],-0.995 (inactive)
same,z-score,[6]; [31],-0.351
same,remaining NAD,[7],10 nM (inactive)
same,luciferase signal,[8],144 AU (inactive)
Oc1cc2c(cc1O)[C@@H]1c3ccc(O)c(O)c3OC[C@]1(O)C2,inhibition,[4],1.84% (inactive)
same,fold change,[5]; [26],0.884 (inactive)
same,fold change,[5]; [27],0.956
same,cell count,[5]; [28],9250
same,cell count,[5]; [29],10500
same,z-score,[6]; [30],-0.379 (inactive)
same,z-score,[6]; [31],0.131
same,luciferase signal,[8],28 AU (inactive)
CC[C@H](CO)NCCN[C@H](CC)CO,survival,[2],12.8 (inactive)
same,parasite load remaining,[3],28.5% (inactive) and 112% (inactive)
same,viability,[3],48.5% and 92.2%
same,inhibition,[4],-0.439% (inactive)
same,fold change,[5]; [26],0.912 (inactive)
same,fold change,[5]; [27],0.977
same,cell count,[5]; [28],8580
same,cell count,[5]; [29],9410
same,z-score,[6]; [30],0.519 (inactive)
same,z-score,[6]; [31],0.22
O[C@H]1[C@H]2c3cc4c(cc3CN3CCC(=C[C@@H]1O)[C@H]23)OCO4,inhibition,[4],9.07% (inactive)
same,fold change,[5]; [26],1.05 (inactive)
same,fold change,[5]; [27],1.33
same,cell count,[5]; [28],1670
same,cell count,[5]; [29],1580
C[C@H](CCC(=O)O)[C@H]1CC[C@H]2[C@@H]3CC[C@@H]4C[C@H](O)CC[C@]4(C)[C@H]3CC[C@]12C,survival,[2],3.25 (inactive)
same,parasite load remaining,[3],106% (inactive)
same,viability,[3],101%
same,inhibition,[4],3.51% (inactive)
same,fold change,[5]; [26],0.876 (inactive)
same,fold change,[5]; [27],1.28
same,cell count,[5]; [28],8840
same,cell count,[5]; [29],10100
same,z-score,[6]; [30],0.139 (inactive)
same,z-score,[6]; [31],-0.0326
same,luciferase signal,[8],76 AU (inactive)
NC(=NCc1ccccc1)NC(=O)c1nc(Cl)c(N)nc1N,fluorescence slope change,[1],28% (inactive)
same,inhibition,[9],7.39%
same,score,[10],1.09
same,rescue above control,[11],5.46
same,cytochrome c release ratio,[12],0.99
same,inhibition of aggregation,[13],14.3%
same,normalised LDH release,[14],1.01
same,glutamate uptake change,[15],12.4%
same,aggregation suppression score,[16],1.26
same,period change,[17],0.11 h (inactive)
same,survival,[2],1.67 (inactive)
same,parasite load remaining,[3],116% (inactive) and 20% (inactive)
same,viability,[3],89.9% and 61%
same,inhibition,[18],-1% (inactive)
same,fluorescence ratio (interference),[19],1 (inactive)
same,inhibition,[4],-0.294% (inactive)
same,outcome,[20],inactive
same,AC50,[21],18.6 µM (active)
same,outcome,[22],inactive
same,fold fluorescence,[23],5.57 [at 156.4 µM] (inactive)
same,outcome,[24],inactive
same,z-score,[6]; [30],2.18 (active) and 1.24 (inactive)
same,z-score,[6]; [31],1.18 and 1.91
same,luciferase signal,[8],56 AU (inactive)
same,z-score,[25],-0.87 (inactive) and -0.455 (inactive)

# From PubChem BioAssay
